# Reference: the supplement of paper PMC12669032
# “And” between values parts separate entries of the source, which are not always exact repeats. Equal entries are not always repeated. Values without a mark were called inactive.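 How the source made its calls: active = AUC reduced over 20% with Padj below 0.05 in at least 2 of 3 replicates; inactive = otherwise.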
# Tested on: Escherichia coli ED1a
# Test: growth AUC relative to DMSO control (median of replicates) (fraction); higher = more growth (less inhibition), active = hit call of the paper
# Conditions: 20 µM; 24 h
# Outline: (§1)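 For each compound at 20 µM (1% DMSO), gut bacterial monocultures seeded at OD600 0.05 grew anaerobically in mGAM at 37 °C in round-bottom 96-well plates. Hourly OD600 readings over 24 h gave growth curves whose minimum OD was set to 0. Area under these curves was normalised to the plate median of solvent-only wells, or to row and column medians on the industrial chemical plate. Values are medians of three biological replicates grown on separate days.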
row,Compound,growth AUC
1,COP(N)(=O)SC (stereo not drawn),1.03
2,COc1cc(OC)n2nc(S(=O)(=O)Nc3c(Cl)ccc(C)c3Cl)nc2n1,0.993
3,CC(C)N(C(=O)SCC(Cl)=C(Cl)Cl)C(C)C,0.977
4,O=S(=O)(c1ccc(O)cc1)c1ccc(O)cc1,1.05
5,CN(C)NC(=O)CCC(=O)O,0.988
6,CCN(CC)c1nc(C)cc(OP(=S)(OC)OC)n1,1.03
7,Clc1cccc(Cl)c1Cl,0.985
8,CCN(CC)C(=S)[S-].O.O.O.[Na+],0.972
9,C#CCC1=C(C)C(OC(=O)C2C(C=C(C)C)C2(C)C)CC1=O (stereo not drawn),1.02
10,CCOc1ccccc1OS(=O)(=O)NC(=O)Nc1nc(OC)cc(OC)n1,1.01
11,CNC(=O)Oc1cc(C)cc(C(C)C)c1,0.959
12,CCCCN(CC)c1c([N+](=O)[O-])cc(C(F)(F)F)cc1[N+](=O)[O-],0.994
13,O=C(O)CCl,0.995
14,CC[C@H](C)[C@H]1O[C@]2(C=C[C@@H]1C)C[C@@H]1C[C@@H](C/C=C(\C)[C@@H](O[C@H]3C[C@H](OC)[C@@H](O[C@H]4C[C@H](OC)[C@@H](NC)[C@H](C)O4)[C@H](C)O3)[C@@H](C)/C=C/C=C3\CO[C@@H]4[C@H](O)C(C)=C[C@@H](C(=O)O1)[C@]34O)O2.O=C(O)c1ccccc1,0.974
15,CON(C)C(=O)Nc1ccc(Cl)c(Cl)c1,1.02
16,CCCCOC(=O)[C@@H](C)Oc1ccc(Oc2ccc(C#N)cc2F)cc1,1
17,Clc1cc(Cl)c(Cl)c(Cl)c1,0.961
18,CN(C)C(=O)Nc1cccc(C(F)(F)F)c1,1.01
19,CN(C)C(=O)Nc1cccc(OC(=O)NC(C)(C)C)c1,0.995
20,CCOP(=O)(NC(C)C)Oc1ccc(SC)c(C)c1 (stereo not drawn),0.985

row,Compound,growth AUC
1,ClCC(Br)CBr (stereo not drawn),0.985
2,O=[N+]([O-])c1c(Cl)c(Cl)cc(Cl)c1Cl,0.99
3,CCS(=O)c1c(C#N)nn(-c2c(Cl)cc(C(F)(F)F)cc2Cl)c1N (stereo not drawn),0.988
4,CNC(=O)Oc1cccc2c1OC(C)(C)C2O (stereo not drawn),1.01
5,CCOP(=O)(SC(C)CC)N1CCSC1=O (stereo not drawn),0.984
6,CCOP(=O)(OCC)ON1C(=O)c2cccc3cccc(c23)C1=O,0.994
7,O=C(O)C(F)(F)C(F)(F)C(F)(F)C(F)(F)C(F)(F)C(F)(F)F,0.998
8,O=S1OC[C@@H]2[C@H](CO1)[C@]1(Cl)C(Cl)=C(Cl)[C@@]2(Cl)C1(Cl)Cl (stereo partly drawn),0.995 and 0.982
9,O=C(O)c1ccccc1C(=O)Nc1cccc2ccccc12,1.05
10,CCCCN(CCCC)SN(C)C(=O)Oc1cccc2c1OC(C)(C)C2,0.972
11,C[n+]1ccc(-c2cc[n+](C)cc2)cc1.O.[Cl-].[Cl-],1.03
12,CCC(C)(CC)c1cc(NC(=O)c2c(OC)cccc2OC)on1,1.01
13,CNC(=O)Oc1cc(C)c(SC)c(C)c1,0.987
14,COC(=O)C(C)(Cl)Cl,0.977
15,Cc1cc(Cl)ccc1N=CN(C)C,0.998
16,Nc1cc(Cl)cc(Cl)c1,1.03
17,CCCCCCCCCc1ccc(O)cc1,0.998
18,COc1c(Cl)ccc(Cl)c1Cl,0.967
19,CC(C)(C)c1cc([N+](=O)[O-])cc([N+](=O)[O-])c1O,0.93

# Tested on: Escherichia coli IAI1
# Test: as above
# Conditions: 20 µM; 24 h
# Outline: as §1
row,Compound,growth AUC
1,COP(N)(=O)SC (stereo not drawn),1.02
2,COc1cc(OC)n2nc(S(=O)(=O)Nc3c(Cl)ccc(C)c3Cl)nc2n1,1.02
3,CC(C)N(C(=O)SCC(Cl)=C(Cl)Cl)C(C)C,0.977
4,O=S(=O)(c1ccc(O)cc1)c1ccc(O)cc1,1.02
5,CN(C)NC(=O)CCC(=O)O,1.01
6,CCN(CC)c1nc(C)cc(OP(=S)(OC)OC)n1,0.978
7,Clc1cccc(Cl)c1Cl,0.997
8,CCN(CC)C(=S)[S-].O.O.O.[Na+],0.976
9,C#CCC1=C(C)C(OC(=O)C2C(C=C(C)C)C2(C)C)CC1=O (stereo not drawn),1
10,CCOc1ccccc1OS(=O)(=O)NC(=O)Nc1nc(OC)cc(OC)n1,1.01
11,CNC(=O)Oc1cc(C)cc(C(C)C)c1,0.957
12,CCCCN(CC)c1c([N+](=O)[O-])cc(C(F)(F)F)cc1[N+](=O)[O-],1
13,O=C(O)CCl,0.984
14,CC[C@H](C)[C@H]1O[C@]2(C=C[C@@H]1C)C[C@@H]1C[C@@H](C/C=C(\C)[C@@H](O[C@H]3C[C@H](OC)[C@@H](O[C@H]4C[C@H](OC)[C@@H](NC)[C@H](C)O4)[C@H](C)O3)[C@@H](C)/C=C/C=C3\CO[C@@H]4[C@H](O)C(C)=C[C@@H](C(=O)O1)[C@]34O)O2.O=C(O)c1ccccc1,0.95
15,CON(C)C(=O)Nc1ccc(Cl)c(Cl)c1,0.977
16,CCCCOC(=O)[C@@H](C)Oc1ccc(Oc2ccc(C#N)cc2F)cc1,0.966
17,Clc1cc(Cl)c(Cl)c(Cl)c1,0.982
18,CN(C)C(=O)Nc1cccc(C(F)(F)F)c1,0.986
19,CN(C)C(=O)Nc1cccc(OC(=O)NC(C)(C)C)c1,0.972
20,CCOP(=O)(NC(C)C)Oc1ccc(SC)c(C)c1 (stereo not drawn),0.953

row,Compound,growth AUC
1,ClCC(Br)CBr (stereo not drawn),0.996
2,O=[N+]([O-])c1c(Cl)c(Cl)cc(Cl)c1Cl,1.02
3,CCS(=O)c1c(C#N)nn(-c2c(Cl)cc(C(F)(F)F)cc2Cl)c1N (stereo not drawn),0.995
4,CNC(=O)Oc1cccc2c1OC(C)(C)C2O (stereo not drawn),1.01
5,CCOP(=O)(SC(C)CC)N1CCSC1=O (stereo not drawn),0.986
6,CCOP(=O)(OCC)ON1C(=O)c2cccc3cccc(c23)C1=O,0.958
7,O=C(O)C(F)(F)C(F)(F)C(F)(F)C(F)(F)C(F)(F)C(F)(F)F,1
8,O=S1OC[C@@H]2[C@H](CO1)[C@]1(Cl)C(Cl)=C(Cl)[C@@]2(Cl)C1(Cl)Cl (stereo partly drawn),0.985 and 1.03
9,O=C(O)c1ccccc1C(=O)Nc1cccc2ccccc12,1
10,CCCCN(CCCC)SN(C)C(=O)Oc1cccc2c1OC(C)(C)C2,1.01
11,C[n+]1ccc(-c2cc[n+](C)cc2)cc1.O.[Cl-].[Cl-],0.991
12,CCC(C)(CC)c1cc(NC(=O)c2c(OC)cccc2OC)on1,0.988
13,CNC(=O)Oc1cc(C)c(SC)c(C)c1,0.967
14,COC(=O)C(C)(Cl)Cl,1.02
15,Cc1cc(Cl)ccc1N=CN(C)C,0.963
16,Nc1cc(Cl)cc(Cl)c1,1.06
17,CCCCCCCCCc1ccc(O)cc1,1.01
18,COc1c(Cl)ccc(Cl)c1Cl,0.99
19,CC(C)(C)c1cc([N+](=O)[O-])cc([N+](=O)[O-])c1O,0.923
